The source of these data is PubChem BioAssay (NCATS).

Values joined by “and” are separate entries in the source; they are usually repeats but may differ in a detail not shown here. Equal entries are not always repeated. Active and inactive are the calls of the source. Calls come from the whole dose curve; as a rule, active = well fitted activation curve with a large enough effect; inconclusive = small, poorly fitted or top-dose-only effect; inactive = flat fitted curve, though single readings scatter.

This assay in a line: Cellular Toxicity (caspase-3) N2a (AID 665).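 Note: compound exposure lasted 16 h at 37 °C before readout.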 The note with it: N2a cells, luminescence, normalized: DMSO 0%, 10 µM staurosporine 100%; at 92.2 µM (top of the series). The text has this: NIH Chemical Genomics Center [NCGC]
NIH Molecular Libraries Screening Centers Network [MLSCN]
National Institutes of Environmental Health Sciences [NIEHS]
National Toxicology Program [NTP]
We have developed a 1536-well cell-based assay for quantitative high throughput screening (qHTS) against a number of cell lines to determine in vitro caspase 3/7 activity of small molecules. This particular assay uses the N2a cell line which is derived from mouse neuroblastoma.
NCGC Assay Protocol Summary:
The Caspase-Glo 3/7 assay (Promega) is a homogeneous method to measure caspase-3 and caspase-7 activities in cultured cells. The quantitation of caspase 3/7 activity is based on the cleavage of a peptide-aminoluciferin substrate. After caspase cleaves the substrate the free aminoluciferin is liberated and serves as the substrate of luciferase, which generates the light. The luminescent signal is proportional to the amount of caspase 3/7 activity present.
Using the Caspase-Glo 3/7 assay, the amount of caspase 3/7 activity was measured in the N2a cells with complete culture medium following compound treatment for 16 hours. The assay was performed in opaque white 1536-well plates. In the screen, staurosporine and doxorubicin were used as positive controls. Library compounds were measured for their ability to cause the activation of caspase 3/7 in the cell line, as reflected by an increase in luminescence signal, in a concentration-dependent manner. Data were normalized to the controls for basal activity (DMSO only) and 100% stimulation (10 uM staurosporine). AC50 values were determined from concentration-response data modeled with the standard Hill equation.
qHTS protocol for caspase 3/7 assay in mouse N2a cell line
[Step] [Parameter] [Value] [Description]
1. Reagent; 5 uL; 1500 mouse N2a cells/well
2. Time; 5 hr; 37 °C incubation
4. Controls; 23 nL; doxorubicin 7 pM to 100 uM & staurosporine 1.4 pM to 20 uM
5. Time; 16 hr; 37 °C incubation
6. Reagent; 5 uL; Caspase-Glo 3/7 reagent
7. Time; 1 hr; Room Temperature
8. Detection; Luminescence; Viewlux plate reader
Keywords: caspase 3/7, apoptosis, mouse N2a cell line, luminescence, NTPHTS, NTPHTS_NCGC, NIEHS, EPA, DSSTox, MLSMR, MLSCN, NIH Roadmap, qHTS, NCGC
On to `Brc1ccccc1`, for which the caspase-3 activation is 0.903% (inactive).

`Clc1cccc(C(Cl)(Cl)Cl)n1`: the caspase-3 activation was -0.536% (inactive).

For the compound `CCSC(=O)Cl`, the caspase-3 activation was -2.14% (inactive).

`Cc1ccc([N+](=O)[O-])cc1C`: the caspase-3 activation was -3.15% (inactive).

As to `O=NN(c1ccccc1)c1ccccc1`, the caspase-3 activation was 0.181% (inactive).

On to `C=CC(C)=O`, for which the caspase-3 activation was 0.266% (inactive).

Turning to `Nc1c(Cl)c(Cl)nc(C(=O)O)c1Cl`, the caspase-3 activation is -2.12% (inactive).

Consider `CCCCOCCOP(=O)(OCCOCCCC)OCCOCCCC`, for which the caspase-3 activation was -1.18% (inactive).

For the compound `COc1ccc(C=O)cc1OC`, the caspase-3 activation was -1.73% (inactive).

For `c1ccc2c(c1)CCCC2`, the caspase-3 activation is 1.3% (inactive).

In the case of `OCC(Br)CBr` (stereo not given), the caspase-3 activation is -2.35% (inactive).

As to `CCCCCCCCCc1ccc(O)cc1`, the caspase-3 activation is 98.6% (active).

Take `CCOCN(C(=O)CCl)c1c(C)cccc1CC`: the caspase-3 activation is -0.109% (inactive).

Consider `O=C=NC1CCCCC1`, for which the caspase-3 activation is 0.146% (inactive) and -1.42% (inactive).

`C=CCc1ccc2c(c1)OCO2`: the caspase-3 activation was -4.3% (inactive).

`O=[N+]([O-])c1ccc(Cl)c(Cl)c1`: the caspase-3 activation is -2.95% (inactive).

Turning to `O=NN(CCO)CCO`, the caspase-3 activation is -1.3% (inactive).

As to `ClC(Cl)=C(c1ccc(Cl)cc1)c1ccc(Cl)cc1`, the caspase-3 activation is 2.33% (inactive) and 2.48% (inactive).

With `COP(=S)(OC)Oc1ccc([N+](=O)[O-])cc1`, the caspase-3 activation is -2.62% (inactive).

With `CCC[CH2][Sn]([Cl])([Cl])[Cl]`, the caspase-3 activation was 0.958% (inactive).

As for `Clc1ccc2ccccc2c1`, the caspase-3 activation was 4.04% (inactive).

Consider `O=C(O)COc1ccc(Cl)cc1Cl`, for which the caspase-3 activation was -2.05% (inactive) and -1.8% (inactive).

`COc1ccc(N)cc1`: the caspase-3 activation was 1.03% (inactive) and -0.467% (inactive).

Regarding `Clc1cc(Cl)c(-c2cc(Cl)c(Cl)cc2Cl)cc1Cl`, the caspase-3 activation is -0.702% (inactive).

As for `C=CC1CC=CCC1` (stereo not given), the caspase-3 activation was -0.281% (inactive).

In the case of `ClC(Cl)=C(Cl)Cl`, the caspase-3 activation is 0.443% (inactive) and 1.4% (inactive).

As for `ClC1=C(Cl)C2(Cl)C3C4C=CC(C4)C3C1(Cl)C2(Cl)Cl` (stereo not given), the caspase-3 activation was 2.47% (inactive).

Take `c1ccc(OP(Oc2ccccc2)Oc2ccccc2)cc1`: the caspase-3 activation was 0.755% (inactive).

As to `Brc1ccc(Oc2cc(Br)c(Br)cc2Br)c(Br)c1`, the caspase-3 activation is 12.3% (inactive) and 4.39% (inactive).

In the case of `C=CC(=C)C`, the caspase-3 activation is -1.13% (inactive).

Consider `Nc1ccc(Br)cc1`, for which the caspase-3 activation is 0.277% (inactive).

Take `Clc1nc(Cl)nc(Cl)n1`: the caspase-3 activation was 1.31% (inactive).

In the case of `ClC(Cl)=C(Cl)C(Cl)=C(Cl)Cl`, the caspase-3 activation is -2.34% (inactive).

As to `CCCSC(=O)Cl`, the caspase-3 activation is -1.31% (inactive).

As to `CC(Cl)Cl`, the caspase-3 activation is -4.66% (inactive).

For `c1ccc(N=Nc2ccccc2)cc1`, the caspase-3 activation was -2.4% (inactive).

Turning to `CCCOC(=O)c1ccccc1C(=O)OCCC`, the caspase-3 activation was 2.99% (inactive).

On to `ClCBr`, for which the caspase-3 activation is -2% (inactive).

`S=C=Nc1cccc2ccccc12`: the caspase-3 activation was 0.808% (inactive).

Take `CCOc1ccc(N)cc1`: the caspase-3 activation was 6.79% (inactive).
